Vif-APOBEC3G blk: blocks the Vif interaction with human APOBEC3G. Q9HC16. HeLa A3G-eYFP + Vif (tagged APOBEC3G with the HIV-1 protein that degrades it), YFP fluorescence, overnight. Potency, µM (top dose mostly 46.1 µM), for inactives: at the highest dose activity, negative = active, actives largely listed as inhibitors. 410,000 compounds, 0.076% hits. AID 602310; note: potency is the fitted concentration of half-maximal effect; % is set by controls: 0 for no effect and ±100 for the full control effect; nearly all actives have a fitted effect of over 60% in size
Target sequence (Q9HC16 whole entry, looked up): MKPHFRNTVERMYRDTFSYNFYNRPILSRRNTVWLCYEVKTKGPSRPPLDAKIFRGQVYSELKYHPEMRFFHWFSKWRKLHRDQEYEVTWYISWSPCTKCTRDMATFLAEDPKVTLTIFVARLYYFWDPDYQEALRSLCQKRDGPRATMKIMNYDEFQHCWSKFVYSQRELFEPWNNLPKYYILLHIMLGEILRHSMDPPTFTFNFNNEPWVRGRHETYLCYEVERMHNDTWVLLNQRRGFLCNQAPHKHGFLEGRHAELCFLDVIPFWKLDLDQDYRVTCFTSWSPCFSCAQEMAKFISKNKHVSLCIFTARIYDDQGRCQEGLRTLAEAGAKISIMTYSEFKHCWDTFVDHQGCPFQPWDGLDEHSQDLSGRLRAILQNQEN
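Read-out is eYFP fluorescence (Ex 488/Em 500-530) from Vif-expressing HeLa A3G-eYFP cells; more signal means A3G escaped Vif-mediated degradation. Cells plated overnight, compound pinned in, incubated overnight at 37 deg C.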
SW480 rerep: induces DNA re-replication in SW480 colon adenocarcinoma cells. Potency, µM (top dose mostly 46.1 µM), without a hit: top-dose re-replication activation, usual class: activators. AID 624297. SW480 DNA re-replication, Hoechst DNA content imaging, 48 h. 340,000 compounds, 1.8% hits; note: potency is the fitted concentration of half-maximal effect; % of control where 0% means no effect; nearly all actives have a fitted effect of over 55% in size
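250 cells/well; 23 nL cpd via pin tool; 48 hr, 37 C, 5% CO2; Hoechst 40 min; imager read of total nuclear intensity, ex 405/em 500-530 nm.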
Giardia kill: kills Giardia lamblia; AID 540267; activity change, % at 7.66 µM, hits read low; Giardia lamblia trophozoite viability; 340,000 compounds, 0.15% hits; in the data active = activity change below about -80%; inconclusive = between about -30% and that limit;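 note: parasites exposed to compound for two days anaerobically before the ATP read; % is set by controls: 0 for no effect and ±100 for the full control effect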
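Anaerobic 48 hrs incubation at 37 deg C of 100 trophozoites/well with test compounds; ATPLite 1-Step luminescence, 15-30 min RT, reports cellular ATP as viability.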
Vif-A3F inh: Vif-A3F binding inhibition; Potency, µM (series often up to 46.1 µM), without a hit: top-dose activity, negative = active; AID 602313; 390,000 compounds, 0.2% hits; HeLa A3F-eYFP + Vif (tagged APOBEC3F with the HIV-1 protein that degrades it), YFP fluorescence increase; note: potency is the fitted concentration of half-maximal effect; % of control where 0% means no effect; nearly all actives have a fitted effect of over 65% in size
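HeLa cells stably expressing A3F-eYFP plus Vif, plated and incubated overnight at 37 deg C, then exposed to compounds overnight at 37 deg C. Blocked degradation read as raised yellow fluorescence (Ex 488/Em 500-530).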
MCF10A rerep: inducers of DNA re-replication in MCF 10A breast cells; MCF 10A DNA re-replication, Hoechst nuclear intensity, 48 h; Potency, µM (doses to about 46.1 µM), without a hit: top-dose activity, positive = re-replication, most hits filed as activators; 350,000 compounds, 2.9% hits; AID 624296; note: potency is the fitted concentration of half-maximal effect; % of control where 0% means no effect; nearly all actives have a fitted effect of over 50% in size
IL-1B inflam inh: blocks inflammasome-driven IL-1 beta release; 360,000 compounds, 4.7% hits; THP-1 LPS/ATP IL-1B secretion, AlphaLISA, 16 h; hits give low values; AID 743279; activity change, % at 57.5 µM; in the data active = activity change below about -50%; inconclusive = mostly about -30% to -49%; note: % is set by controls: 0 for no effect and ±100 for the full control effect
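THP-1 cells pretreated 1 hr with compounds (up to 57.5 uM final), then stimulated with LPS (250 ng/mL final) plus ATP (1.25 mM final); secreted IL-1B measured by AlphaLISA after 16 hr, decreased signal indicating inhibition.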
Starred values were filed as active, the others as inactive; ? = inconclusive; · = not tested or not shown; [ ] = dose if it differs, or a comment. An excerpt weighted towards active compounds, which were near 6.9% of everything screened. Unless noted, calls come from the whole dose curve; as a rule, active = well fitted curve in the direction sought with a large enough effect; inconclusive = small, poorly fitted or top-dose-only effect, or another doubt; inactive = no such curve, though single readings can be large; an effect the other way counts as inactive or inconclusive.

SMILES	Vif-APOBEC3G blk	SW480 rerep	Giardia kill	Vif-A3F inh	MCF10A rerep	IL-1B inflam inh
Cc1ccc(S(=O)(=O)NCC2CCC(C(=O)NCCc3ccccc3)CC2)cc1 (centres undefined)	-1%	·	·	7%	·	·
Cc1ccc(C)c(N2CCN(C(=O)c3cc4c(=O)n(Cc5ccco5)ccc4nc3C)CC2)c1	-2%	·	·	1%	·	·
COc1ccc(C(=O)Nc2ccc(S(=O)(=O)N(C)c3ccccc3)cc2)cc1	4%	1%	-2	4%	16%	-65*
CN(C)c1ccc(C=O)cc1	1%	·	·	·	·	·
COc1ccc([C@H]2CC(=O)C=C(c3ccc(Cl)cc3C)C2)cc1	-12%	?	?	6%	18µM*	5
COc1ccc(C2CC(c3ccc(F)cc3)=NN2c2ccccc2)cc1OC (centres undefined)	-17%	?	1	3%	16µM*	?
Cn1nc(-c2ccc(N3CCOCC3)c(NS(=O)(=O)c3ccc(Cl)cc3)c2)c2ccccc2c1=O	?	-2%[9.22 µM]	20	·	?	9
CCCSc1nc2c(c(=O)[nH]1)C(c1ccc(O)c(OCC)c1)CC(=O)N2 (centres undefined)	0%	·	·	5%	·	·
Cc1ccc(S(=O)(=O)/N=C2\C=C(NS(=O)(=O)c3ccccc3)C(=O)c3ccccc32)c(C)c1	0%	-8%	-8	-13%	?	16
CCCc1c(C(=O)NNc2ccccc2OC)cnn1-c1ccccc1	3%	-8%	-14	-16%	-5%	-52*
O=S(=O)(c1ccccc1)N1CCN(c2nc(-c3ccc(F)cc3)nc3cc(Cl)ccc23)CC1	-2%	·	-6	·	·	·
C/C(=N\NC(=O)CNc1cccc(Cl)c1C)c1cccs1	-10%	18µM*	18	2%	20%	-17
CCOC(=O)CN1C(=O)/C(=C/c2c(F)cccc2Cl)Oc2ccccc21	-17%	?	16	5%	21µM*	?
C1=Cc2ccccc2/C1=C\c1cc[cH-]c1.[Fe+2].c1cc[cH-]c1	3%	·	·	·	·	·
COc1cc(OC)c(NC(=O)c2c(N3CCCC3=O)c3cc(C)ccc3n2C)cc1Cl	-1%	·	·	-7%	·	·
Cc1ccc(C)c(N2CCN(C(=O)c3c4c(nc5ccccc35)C(=O)N(C3CCCCC3)C4)CC2)c1	-1%	·	·	4%	·	·
S=C(Nc1ccccc1)Nc1nc2ccccc2n1CCOc1ccccc1	-15%	?	-4	3%	?	-106*
CCNC(=O)c1cc2c(=O)n3cccc(C)c3nc2n(Cc2ccc(C)cc2)c1=N	-6%	2.1µM*	-4	-5%	?	13
N#CCCN(C(=O)CCl)c1cccc(Cl)c1	-4%	2.6µM*	-5	1%	?	-70*
CCC1CCc2sc(C(=O)NCc3ccccn3)cc2C1 (centres undefined)	-1%	?	-1	1%	?	-11
O=C1/C(=C/c2cccnc2)SC(=S)N1CC1CCCO1 (centres undefined)	-19%	0%	-2	8%	13%	-103*
CC(C)(C)n1cnc2cc(NCc3cccs3)ccc21	1%	-2%	-6	0%	2%	-59*
O=C(CSc1ccccc1)Nc1ccc(Cl)c(S(=O)(=O)N2CCOCC2)c1	8%	-11%	3	-6%	-2%	-23
COc1ccccc1N1CCN(C(=O)c2oc3ccccc3c2C)CC1	-20%	15µM*	40	5%	?	45
COc1ccc(OC)c(/C=C/C(=O)N2C(=O)c3cccc(N)c3C2=O)c1	?	?	-2	-8%	18µM*	-121*
SMILES	Vif-APOBEC3G blk	SW480 rerep	Giardia kill	Vif-A3F inh	MCF10A rerep	IL-1B inflam inh
C=C(CN(C)C)C(=O)c1ccc(C)cc1C	?	5.8µM*	-3	13%	2.9µM*	-107*
O=C(CCNC(=O)c1ccccc1Cl)NN=Cc1ccccc1[N+](=O)[O-]	-8%	-2%	-2	3%	3%	-9
COC(=O)c1c(-c2cccs2)csc1NC(=O)COc1c(C)ccc(C)c1C	1%	·	·	-2%	·	·
Cc1ccc(Cl)cc1N1CCN(CCNC(=O)Nc2ccccc2Cl)CC1	4%	·	·	-10%	·	·
COc1ccc(-c2ccc(OC)c(C3C4C=CCCC4(C)C(=O)N3Cc3ccccc3)c2)cc1 (centres undefined)	-4%	·	10	·	·	·
O=C1CN(C(=O)CSc2nc3ccccc3c(=O)n2Cc2ccc(F)cc2)c2ccccc2N1	-13%	?	-1	0%	9%	-71*
COc1ccc(-c2cc(C(=O)Nc3ccc(C(N)=O)cc3)c3ccccc3n2)cc1OC	-19%	18µM*	-5	0%	?	0
CN(C#N)c1nc(Cl)nc(Nc2cccc(Cl)c2)n1	-15%	-4%	17	1%	?	-91*
N#C/C(=C(/O)COC(=O)c1ccc2c(c1)OCCO2)c1nc2ccccc2[nH]1	-25%	?	18	?	?	-66*
O=C(c1ccco1)N1CCc2ccccc21	-2%	9%	-19	2%	1%	-5
CCn1c(NCc2ccc(OC)c(OC)c2)nc2ccccc21	12%	·	·	1%	·	·
Cc1ccc(C2(C)CC(C)(C)N(C(=O)CSc3nnc(C)s3)c3ccccc32)cc1 (centres undefined)	-5%	1%	4	10%	?	-85*
COC(=O)c1c(NC(=O)CCNCc2ccco2)sc2c1CCC2	3%	-1%	15	-3%	11%	-51*
Cc1ccc(C)c(N2CCN(S(=O)(=O)c3cc(C(=O)Nc4ccccc4C(F)(F)F)ccc3F)CC2)c1	8%	·	·	-1%	·	·
O=C(Nc1ccc(F)c(F)c1)c1cnc(-c2ccccc2)nc1-c1ccccc1	-18%	2%	-7	-9%	13µM*	2
O=C(Nc1ccc2nc(-c3cccnc3)[nH]c2c1)c1ccccc1F	-2%	-5%	-23	3%	0%	176
O=C(NCc1ccc2c(c1)OCO2)c1ccc(CS(=O)Cc2cccc(Cl)c2)o1 (centres undefined)	-10%	0%	-13	-9%	-1%	-68*
CC1=CN2C(=N)/C(=C/c3ccc([N+](=O)[O-])o3)C(=O)N=C2S1	22µM*	16µM*	-8	?	?	-104*
N/C(=N/OC(=O)c1ccccc1Cl)c1ncc([N+](=O)[O-])s1	0%	?	?	4%	?	-88*
